The record followed here is PubChem BioAssay (NCATS).

Records with an inconclusive call do not appear. Activity calls are given as the source filed them. Calls follow the shape of the dose curve; as a rule, active = well fitted inhibition curve with a large enough effect; inconclusive = small, poorly fitted or top-dose-only effect; inactive = flat fitted curve, though single readings scatter.

Sequence of Lysine-specific demethylase 5B (Homo sapiens) (Q9UGL1 whole entry, looked up): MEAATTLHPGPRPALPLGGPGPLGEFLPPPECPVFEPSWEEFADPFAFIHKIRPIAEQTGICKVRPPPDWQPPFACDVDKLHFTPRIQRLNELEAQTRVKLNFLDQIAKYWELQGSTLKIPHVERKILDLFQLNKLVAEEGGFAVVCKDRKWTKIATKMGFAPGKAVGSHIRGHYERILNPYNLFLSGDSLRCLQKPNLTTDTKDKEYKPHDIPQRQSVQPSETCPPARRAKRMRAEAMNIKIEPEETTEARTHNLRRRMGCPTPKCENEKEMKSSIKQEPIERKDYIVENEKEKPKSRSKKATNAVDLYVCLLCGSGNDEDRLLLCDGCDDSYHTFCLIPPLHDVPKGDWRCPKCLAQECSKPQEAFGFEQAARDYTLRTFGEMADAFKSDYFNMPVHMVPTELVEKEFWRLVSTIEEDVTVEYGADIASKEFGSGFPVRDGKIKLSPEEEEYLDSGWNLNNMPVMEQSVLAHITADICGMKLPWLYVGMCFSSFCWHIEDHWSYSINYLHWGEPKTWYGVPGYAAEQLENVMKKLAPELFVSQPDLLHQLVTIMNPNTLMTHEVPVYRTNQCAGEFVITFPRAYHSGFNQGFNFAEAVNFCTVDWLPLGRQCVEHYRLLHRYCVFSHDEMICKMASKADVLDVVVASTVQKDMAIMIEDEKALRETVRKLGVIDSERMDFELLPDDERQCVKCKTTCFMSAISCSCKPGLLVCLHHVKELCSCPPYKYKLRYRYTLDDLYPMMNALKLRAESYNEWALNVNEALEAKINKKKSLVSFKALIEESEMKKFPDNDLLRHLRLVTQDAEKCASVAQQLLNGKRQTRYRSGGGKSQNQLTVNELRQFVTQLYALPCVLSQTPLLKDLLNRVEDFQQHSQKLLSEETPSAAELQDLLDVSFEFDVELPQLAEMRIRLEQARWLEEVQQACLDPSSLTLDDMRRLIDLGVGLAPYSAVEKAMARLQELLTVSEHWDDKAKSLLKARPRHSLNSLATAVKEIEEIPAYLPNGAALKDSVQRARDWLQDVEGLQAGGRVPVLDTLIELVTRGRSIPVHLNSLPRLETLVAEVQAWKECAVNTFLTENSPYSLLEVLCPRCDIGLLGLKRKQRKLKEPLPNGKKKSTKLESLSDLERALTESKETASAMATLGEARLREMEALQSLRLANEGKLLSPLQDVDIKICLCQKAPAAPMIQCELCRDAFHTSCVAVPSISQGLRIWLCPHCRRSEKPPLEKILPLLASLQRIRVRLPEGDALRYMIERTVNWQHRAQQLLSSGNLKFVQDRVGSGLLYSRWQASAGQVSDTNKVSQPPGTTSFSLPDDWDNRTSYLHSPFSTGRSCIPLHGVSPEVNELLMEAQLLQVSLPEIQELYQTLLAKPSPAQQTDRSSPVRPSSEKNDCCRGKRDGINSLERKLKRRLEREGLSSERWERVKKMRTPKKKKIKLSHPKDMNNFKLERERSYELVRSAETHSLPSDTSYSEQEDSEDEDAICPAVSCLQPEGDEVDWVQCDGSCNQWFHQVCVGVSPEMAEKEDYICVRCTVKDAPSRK

The target in this assay is Lysine-specific demethylase 5B (Homo sapiens) (UniProt Q9UGL1). Put plainly: Optimization screen for KDM5B Histone Demethylases FDH coupled qHTS against the LOPAC library (AID 1347166). The note with it: KDM5B demethylation, FDH-coupled NADH fluorescence (FDH is formaldehyde dehydrogenase); series mostly up to 57.5 µM. Put shortly:
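KDM5BDeltaAP (200nM final) preincubated 10 min with compound, then 12.5uM H3K4Me3, 25uM a-ketoglutarate, ascorbate, Fe(II), NAD+ and FDH added; 50mM HEPES pH 7.5, 0.01% Tween-20. NADH fluorescence (340/450 nm) change over 30 min, room temperature.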
A general note: Quantitative high-throughput screening tests each substance at several concentrations.
With `CC(C)C(=O)Nc1ccc([N+](=O)[O-])c(C(F)(F)F)c1`, the result was inactive.
The entry for `CN1CCC(=C2c3ccccc3CC(=O)c3sccc32)CC1` is “inactive”; for `CCOC(=O)c1ncn2c1CN(C)C(=O)c1cc(F)ccc1-2` it is “inactive”; for `CN1CCC(=C2c3ccccc3C=Cc3ccccc32)CC1` it is “inactive”.
The entry for `COc1ccccc1N1CCN(CC(O)COc2cccc3ccccc23)CC1` (stereo not given) is “inactive”; for `COc1ccc(CCN(C)CCCC(C#N)(c2ccc(OC)c(OC)c2)C(C)C)cc1OC` (stereo not given) it is “inactive”; for `COc1ccc2c(c1)c(CC(=O)O)c(C)n2C(=O)c1ccc(Cl)cc1` it is “inactive”.
As for `CCN1CCCC1CNC(=O)c1cc(S(=O)(=O)CC)c(N)cc1OC` (stereo not given), the entry is “inactive”.
For `CN1C(C(=O)Nc2ccccn2)=C(O)c2ccccc2S1(=O)=O`, the outcome was inactive.
The entry for `COc1ccc(C2CNC(=O)C2)cc1OC1CCCC1` (stereo not given) is “inactive”.
As for `Cc1cn([C@H]2C[C@H](N=[N+]=[N-])[C@@H](CO)O2)c(=O)[nH]c1=O`, the entry is “inactive”; as for `CN(C)C(=O)C(CCN1CCC(O)(c2ccc(Cl)cc2)CC1)(c1ccccc1)c1ccccc1`, “inactive”; as for `CN1C2CCC1CC(OC(=O)C(CO)c1ccccc1)C2` (stereo not given), “inactive”.
The entry for `CCOC(=O)C(C)(C)Oc1ccc(Cl)cc1` is “inactive”.
Regarding `CCC1(C)CC(=O)NC1=O` (stereo not given), the result was inactive.
As for `CN(C)CCCN1c2ccccc2CCc2ccc(Cl)cc21`, the entry is “inactive”; as for `Fc1ccc([C@@H]2CCNC[C@H]2COc2ccc3c(c2)OCO3)cc1`, “inactive”; as for `CC(C)Cc1ccc(C(C)C(=O)O)cc1` (stereo not given), “inactive”.
The entry for `COc1ccccc1OCCNCC(O)COc1cccc2[nH]c3ccccc3c12` (stereo not given) is “inactive”.
As for `NC(=O)OCC(COC(N)=O)c1ccccc1`, the outcome was inactive.
As for `CC(C)(Oc1ccc(C2CC2(Cl)Cl)cc1)C(=O)O` (stereo not given), the entry is “inactive”; as for `CC(COc1ccccc1)N(CCCl)Cc1ccccc1` (stereo not given), “inactive”.
The entry for `O=C(CCCN1CCC(O)(c2ccc(Cl)cc2)CC1)c1ccc(F)cc1` is “inactive”; for `Clc1ccccc1C(c1ccccc1)(c1ccccc1)n1ccnc1` it is “inactive”; for `NS(=O)(=O)c1cc2c(cc1Cl)NCNS2(=O)=O` it is “inactive”.
